Assay [1] concerns RAW-Dual. Kind of assay: IRF Lucia reporter activity, fold change vs agonist alone; cytotoxicity flag (confluency mask): not cytotoxic; higher = enhanced IRF activity. The essentials:
(§1)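 Supernatant from RAW-Dual macrophages was read after 20 hours for IRF by QuantiLuc luminescence and for NF-κB by QuantiBlue absorbance at 620 nm. The cells (50,000 cells/well in DMEM, 384-well plates, 37 °C, 5% CO2) had received 50 nL of library stock by pin tool and, 1 h later, a PRR agonist. Reporter activity is expressed relative to agonist-alone wells as fold change, and wells were flagged cytotoxic if IncuCyte confluency was under 70% of agonist controls in both mask sets.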

Assay [2] relates to RAW-Dual. Kind of assay: IRF Lucia reporter activity, fold change vs agonist alone; higher = enhanced IRF activity. Particulars: agonist: MPLA (TLR4) […]. The essentials: as §1
Assay [3] concerns RAW-Dual. Kind of assay: IRF Lucia reporter activity, fold change vs agonist alone; cytotoxicity flag (confluency mask): cytotoxic (confluency <70% of control); higher = enhanced IRF activity. The essentials:
as §1

[4] abbreviates: agonist: 3'3'-cGAMP (STING) 10 ug/mL.
The mark [5] stands for this setting: library stock concentration (final ~1000-fold dilution): 10 mM, cytotoxicity flag (confluency mask): not cytotoxic.
Where [6] appears, read: library stock concentration (final ~1000-fold dilution): 10 mM, cytotoxicity flag (confluency mask): cytotoxic (confluency <70% of control).

Several values for one entry are separate records, joined by “and”; a condition that tells them apart may be missing. Identical values can stand only once. ± gives the standard deviation of the averaged measurements. The full ranking holds about 2,900 compounds; the median of “IRF Lucia reporter activity, fold change vs agonist alone” is about 0.9, and the highest 2% start at about 2.8. The entries come from a sample that favours the highest values as a whole.

Consider `COC(=O)c1ccc(O)c(NC(=O)COc2ccc(C34CC5CC(CC(C5)C3)C4)cc2)c1` (library stock concentration (final ~1000-fold dilution): 10 mM), for which the “IRF Lucia reporter activity” value in assay [1] (setting [4]) is 0.925; in assay [1] (agonist: LPS (TLR4) 0.1 ug/mL), 1.14. In the same order, the values of `CC(C)Cc1ccc([C@@H](C)C(=O)O)cc1` (library stock concentration (final ~1000-fold dilution): 10 mM) are 0.953 and 1.08. In the case of `CCC(C)C(=O)OC1CC(C)C=C2C=CC(C)C(CCC3CC(O)CC(=O)O3)C21` (centres undefined), in assay [2] (setting [5]), the “IRF Lucia reporter activity” value amounted to 0.744. Turning to `CCC(C)C(=O)OC1CC(C)C=C2C=CC(C)C(CCC3CC(O)CC(=O)O3)C21` (centres undefined) (library stock concentration (final ~1000-fold dilution): 10 mM), the results for the “IRF Lucia reporter activity” value in assay [1] (setting [4]) and in assay [1] (agonist: LPS (TLR4) 0.1 ug/mL) were 0.497 and 0.764, respectively.

As for `Cc1cc(/C=C/C#N)cc(C)c1Nc1ccnc(Nc2ccc(C#N)cc2)n1`, in assay [2] (setting [5]), the “IRF Lucia reporter activity” value came out at 0.64. For `Cc1cc(C#N)cc(C)c1Oc1nc(Nc2ccc(C#N)cc2)nc(N)c1Br` (library stock concentration (final ~1000-fold dilution): 10 mM), the figures for the “IRF Lucia reporter activity” value in assay [1] (setting [4]) and in assay [1] (agonist: LPS (TLR4) 0.1 ug/mL) were 1.09 and 2.87, respectively. Take `Cc1cc(C)c(Nc2ccnc(Nc3ccc(C#N)cc3)n2)c(C)c1`: the “IRF Lucia reporter activity” value in assay [2] (setting [6]) is 1.7. `Cc1cc(C#N)cc(C)c1Oc1nc(Nc2ccc(C#N)cc2)nc(N)c1Br`: in assay [2] (setting [5]), the “IRF Lucia reporter activity” value was found to be 2.4. For the compound `Cc1cc(C)c(Nc2ccnc(Nc3ccc(C#N)cc3)n2)c(C)c1` (library stock concentration (final ~1000-fold dilution): 10 mM), the “IRF Lucia reporter activity” value in assay [3] (setting [4]) stood at 0.691; in assay [3] (agonist: LPS (TLR4) 0.1 ug/mL), 0.81. For the compound `Cc1cc(/C=C/C#N)cc(C)c1Nc1ccnc(Nc2ccc(C#N)cc2)n1` (library stock concentration (final ~1000-fold dilution): 10 mM), the “IRF Lucia reporter activity” value in assay [1] (setting [4]) was 0.03; in assay [1] (agonist: LPS (TLR4) 0.1 ug/mL), 0.489. For `CC1CNc2c(cccc2S(=O)(=O)NC(CCCNC(=N)N)C(=O)N2CCC(C)CC2C(=O)O)C1` (centres undefined), in assay [2] (setting [5]), the “IRF Lucia reporter activity” value is 0.948. As to `CC1CNc2c(cccc2S(=O)(=O)NC(CCCNC(=N)N)C(=O)N2CCC(C)CC2C(=O)O)C1` (centres undefined) (library stock concentration (final ~1000-fold dilution): 10 mM), the “IRF Lucia reporter activity” value in assay [1] (setting [4]) was 1.01; in assay [1] (agonist: LPS (TLR4) 0.1 ug/mL), 0.919.

For `O=C(O)c1cc(I)ccc1NC(=O)C(Cc1ccccc1)NCc1ccccc1` (centres undefined) (library stock concentration (final ~1000-fold dilution): 10 mM), the “IRF Lucia reporter activity” value in assay [1] (setting [4]) was determined as 1.17; in assay [1] (agonist: LPS (TLR4) 0.1 ug/mL), 1.41. With `O=C(O)c1cc(I)ccc1NC(=O)C(Cc1ccccc1)NCc1ccccc1` (centres undefined), the “IRF Lucia reporter activity” value in assay [2] (setting [5]) was 1.05.

Consider `Nc1nc2[nH]cc(CCc3ccc(C(=O)NC(CCC(=O)O)C(=O)O)cc3)c2c(=O)[nH]1` (centres undefined), for which the “IRF Lucia reporter activity” value in assay [2] (library stock concentration (final ~1000-fold dilution): 10 mM water, cytotoxicity flag (confluency mask): not cytotoxic) turned out to be 1.12. With `Nc1nc2[nH]cc(CCc3ccc(C(=O)NC(CCC(=O)O)C(=O)O)cc3)c2c(=O)[nH]1` (centres undefined) (library stock concentration (final ~1000-fold dilution): 10 mM water), the “IRF Lucia reporter activity” value was 1.15 and 0.82 in assay [1] (setting [4]); 0.998 and 0.771 in assay [1] (agonist: LPS (TLR4) 0.1 ug/mL). For the compound `CN1C(=O)C(Cc2c[nH]c3ccccc23)NC1=S` (centres undefined) (library stock concentration (final ~1000-fold dilution): 10 mM), the “IRF Lucia reporter activity” value came to 0.553 in assay [1] (setting [4]) and 3.04 in assay [1] (agonist: LPS (TLR4) 0.1 ug/mL). With `CN1C(=O)NC(Cc2c[nH]c3c(Cl)cccc23)C1=O` (centres undefined) (library stock concentration (final ~1000-fold dilution): 10 mM), the “IRF Lucia reporter activity” value in assay [1] (setting [4]) stood at 0.896; in assay [1] (agonist: LPS (TLR4) 0.1 ug/mL), 0.697. Take `CC(C)CC1NC(=O)C(C(C)C)NC(=O)C2CCCN2C(=O)C(CC(=O)O)NC(=O)C(Cc2c[nH]c3ccccc23)NC1=O` (centres undefined) (library stock concentration (final ~1000-fold dilution): 10 mM): the “IRF Lucia reporter activity” value is 1.23 in assay [1] (setting [4]) and 1.01 in assay [1] (agonist: LPS (TLR4) 0.1 ug/mL). Consider `CC(=O)OCC1OC([S-])C(OC(C)=O)C(OC(C)=O)C1OC(C)=O.CCP(CC)CC.[Au+]` (centres undefined) (library stock concentration (final ~1000-fold dilution): 10 mM), for which the “IRF Lucia reporter activity” value in assay [3] (setting [4]) was found to be 0.0169; in assay [3] (agonist: LPS (TLR4) 0.1 ug/mL) it was 0.0188. For the compound `CC(=O)OCC1OC([S-])C(OC(C)=O)C(OC(C)=O)C1OC(C)=O.CCP(CC)CC.[Au+]` (centres undefined), in assay [2] (setting [6]), the “IRF Lucia reporter activity” value was determined as 0.0231. Turning to `CC(=O)OC1CC/C(C)=C/CC/C(C)=C/CC2(C(C)C)CCC1(C)O2` (centres undefined) (library stock concentration (final ~1000-fold dilution): 10 mM), the results for the “IRF Lucia reporter activity” value in assay [1] (setting [4]) and in assay [1] (agonist: LPS (TLR4) 0.1 ug/mL) were 0.818 ± 0.25 and 0.744 ± 0.15, respectively. `O=C(/C=C/c1ccc(O)c(O)c1)O[C@@H]1C[C@@](O)(C(=O)O)C[C@@H](O)[C@@H]1O` (library stock concentration (final ~1000-fold dilution): 10 mM): the “IRF Lucia reporter activity” value in assay [1] (setting [4]) was 1.02; in assay [1] (agonist: LPS (TLR4) 0.1 ug/mL) it was 1.23. The matching figures for `CS(=O)(=O)O.Cc1c(O)cccc1C(=O)NC(CSc1ccccc1)C(O)CN1CC2CCCCC2CC1C(=O)NC(C)(C)C` (centres undefined) (library stock concentration (final ~1000-fold dilution): 10 mM): 0.918 and 3.62. In the case of `CC(C)(C)NC(=O)C1CN(Cc2cccnc2)CCN1CC(O)CC(Cc1ccccc1)C(=O)NC1c2ccccc2CC1O.O=S(=O)(O)O` (centres undefined) (library stock concentration (final ~1000-fold dilution): 10 mM), the “IRF Lucia reporter activity” value in assay [1] (setting [4]) came to 1.1; in assay [1] (agonist: LPS (TLR4) 0.1 ug/mL), 0.77. As for `CS(=O)(=O)O.Cc1c(O)cccc1C(=O)NC(CSc1ccccc1)C(O)CN1CC2CCCCC2CC1C(=O)NC(C)(C)C` (centres undefined), the “IRF Lucia reporter activity” value in assay [2] (setting [5]) turned out to be 2.24. As to `CC(C)c1nc(CN(C)C(=O)NC(C(=O)NC(Cc2ccccc2)CC(O)C(Cc2ccccc2)NC(=O)OCc2cncs2)C(C)C)cs1` (centres undefined), the “IRF Lucia reporter activity” value in assay [2] (setting [5]) was 1.07. In the case of `CC(C)c1nc(CN(C)C(=O)NC(C(=O)NC(Cc2ccccc2)CC(O)C(Cc2ccccc2)NC(=O)OCc2cncs2)C(C)C)cs1` (centres undefined) (library stock concentration (final ~1000-fold dilution): 10 mM), the results for the “IRF Lucia reporter activity” value in assay [1] (setting [4]) and in assay [1] (agonist: LPS (TLR4) 0.1 ug/mL) were 0.757 and 1.34, respectively.

Turning to `Cc1cc(C(=O)NC(C)(C)C)cc(C#Cc2ccc3c4c(oc3c2)C(C)(C)c2cc(NS(C)(=O)=O)ccc2C4=O)n1` (library stock concentration (final ~1000-fold dilution): 10 mM), the “IRF Lucia reporter activity” value came out at 0.196 in assay [1] (setting [4]) and 0.504 in assay [1] (agonist: LPS (TLR4) 0.1 ug/mL). Take `CCC1=CC2CN(C1)Cc1c([nH]c3ccccc13)C(C(=O)OC)(c1cc3c(cc1OC)N(C)C1C(O)(C(=O)OC)C(OC(C)=O)C4(CC)C=CCN5CCC31C54)C2` (centres undefined) (library stock concentration (final ~1000-fold dilution): 10 mM): the “IRF Lucia reporter activity” value in assay [3] (setting [4]) is 0.371; in assay [3] (agonist: LPS (TLR4) 0.1 ug/mL), 2.95. In the same order, the values of `CCC1(O)CC2CN(CCc3c([nH]c4ccccc34)C(C(=O)OC)(c3cc4c(cc3OC)N(C)C3C(O)(C(=O)OC)C(OC(C)=O)C5(CC)C=CCN6CCC43C65)C2)C1.O=S(=O)(O)O` (centres undefined) (library stock concentration (final ~1000-fold dilution): 10 mM) are 0.226 and 2.16. Regarding `CCC1(O)CC2CN(CCc3c([nH]c4ccccc34)C(C(=O)OC)(c3cc4c(cc3OC)N(C=O)C3C(O)(C(=O)OC)C(OC(C)=O)C5(CC)C=CCN6CCC43C65)C2)C1.O=S(=O)(O)O` (centres undefined), the “IRF Lucia reporter activity” value in assay [2] (setting [5]) stood at 1.06. Turning to `CCC1=CC2CN(C1)Cc1c([nH]c3ccccc13)C(C(=O)OC)(c1cc3c(cc1OC)N(C)C1C(O)(C(=O)OC)C(OC(C)=O)C4(CC)C=CCN5CCC31C54)C2` (centres undefined), in assay [2] (setting [6]), the “IRF Lucia reporter activity” value worked out at 2.68.

`CCC1(O)CC2CN(CCc3c([nH]c4ccccc34)C(C(=O)OC)(c3cc4c(cc3OC)N(C=O)C3C(O)(C(=O)OC)C(OC(C)=O)C5(CC)C=CCN6CCC43C65)C2)C1.O=S(=O)(O)O` (centres undefined) (library stock concentration (final ~1000-fold dilution): 10 mM): the “IRF Lucia reporter activity” value was found to be 0.107 in assay [1] (setting [4]) and 2.02 in assay [1] (agonist: LPS (TLR4) 0.1 ug/mL). Regarding `CCC1(O)CC2CN(CCc3c([nH]c4ccccc34)C(C(=O)OC)(c3cc4c(cc3OC)N(C)C3C(O)(C(=O)OC)C(OC(C)=O)C5(CC)C=CCN6CCC43C65)C2)C1.O=S(=O)(O)O` (centres undefined), the “IRF Lucia reporter activity” value in assay [2] (setting [6]) is 2.07. Regarding `CCCCS(=O)(=O)NC(Cc1ccc(OCCCCC2CCNCC2)cc1)C(=O)O.Cl.O` (centres undefined) (library stock concentration (final ~1000-fold dilution): 10 mM), the “IRF Lucia reporter activity” value in assay [1] (setting [4]) stood at 0.894; in assay [1] (agonist: LPS (TLR4) 0.1 ug/mL) it was 1.35.

(Values after the supplement of paper PMC10037445.)
